Measurements reported in PubChem BioAssay.
Activity calls are given as the source filed them. No rule for the calls is given here.

assay: hESC survival regulators, cell-based (AID 493140); conditions: human embryonic stem cell survival screen; active compounds read high;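 also: cells exposed to compounds for four days before counting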

With `CC(=O)O[C@H]1C(=O)[C@@]2(C)[C@H](O)C[C@@H]3OC[C@]3(OC(C)=O)[C@@H]2[C@@H](OC(=O)c2ccccc2)[C@@]2(O)C[C@@H](OC(=O)[C@@H](O)[C@H](NC(=O)c3ccccc3)c3ccccc3)C(C)=C1C2(C)C` as the compound, how does the survival read?
Its survival is 5 (inactive).

With `CC(=O)NC1[C@@H](O)OC(CO)[C@@H](O)[C@H]1O[C@H](C)C(=O)O` (stereo not given in full) as the compound, how does the survival read?
The survival was 11.5 (inactive).

With `CN=C(NC#N)NCCSCC1N=CN=C1C` (stereo not given) as the compound, how does the survival read?
The survival was 16.7 (inactive).

For `Cc1c(C)c2c(c(C)c1O)CC[C@](C)(CCC[C@@H](C)CCC[C@@H](C)CCCC(C)C)O2`, which survival is on record?
Its survival is 5.83 (inactive).

With `CN(C)CC/C=C1/c2ccccc2CSc2ccccc21` as the compound, how does the survival read?
The survival was 3.75 (inactive).

For `C=CC1=C(C(=O)O)N2C(=O)[C@@H](NC(=O)/C(=N/OCC(=O)O)c3csc(N)n3)[C@H]2SC1` (stereo in doubt), which survival is on record?
The survival was 5.58 (inactive).

For `Nc1c2ccccc2nc2c(O)cccc12`, which survival is on record?
Its survival is 5.5 (inactive).

With `CCOC(=O)[C@@H](CCc1ccccc1)NC(C)C(=O)N1CCC[C@@H]1C(=O)O` (stereo not given in full) as the compound, how does the survival read?
The survival was 25.8 (inactive).

For `CN1[C@@H]2CC[C@H]1CC(OC(=O)[C@@H](CO)c1ccccc1)C2` (stereo not given in full), which survival is on record?
Its survival is 13.1 (inactive).

Which survival does the source give for `O=C1O[C@H](C(O)CO)[C@H](O)C1O` (stereo not given in full) here?
Its survival is 4.42 (inactive).

With `C=C1CC[C@@H](O)C/C1=C/C=C1\CCC[C@]2(C)[C@@H]([C@H](C)CCCC(C)C)CC[C@@H]12` as the compound, how does the survival read?
Its survival is 15.8 (inactive).

With `COC(=O)C1=CO[C@@H](C)[C@@H]2CN3CCc4c([nH]c5ccccc45)C3C[C@H]12` (stereo not given in full) as the compound, how does the survival read?
The survival was 5.92 (inactive).

Which survival does the source give for `CC(=O)NC(CC(=O)O)C(=O)O` (stereo not given) here?
The survival was 11.8 (inactive).

For `COc1cc(OC)c2c(c1Cl)O[C@]1(C2=O)C(OC)CC(=O)C[C@H]1C` (stereo not given in full), which survival is on record?
Its survival is 13.2 (inactive).

With `CC(C)(CO)[C@H](O)C(=O)NCCC(=O)O` as the compound, how does the survival read?
The survival was 19.5 (inactive).

Which survival does the source give for `C[C@]12CCC(=O)C[C@H]1CC(=O)[C@@H]1[C@@H]2CC(=O)[C@]2(C)CCC[C@@H]12` (tested in a mixture with another compound) here?
Its survival is 19.5 (inactive).

Which survival does the source give for `Nc1nc2ncc(CNc3ccc(C(=O)N[C@H](CCC(=O)O)C(=O)O)cc3)nc2c(=O)[nH]1` here?
Its survival is 11.4 (inactive).

For `O=c1[nH]c(=O)n([C@H]2CC(O)[C@@H](CO)O2)cc1I` (stereo not given in full), which survival is on record?
Its survival is 6.25 (inactive).

For `CC(C)(O/N=C(/C(=O)N[C@@H]1C(=O)N2C(C(=O)[O-])=C(C[n+]3ccccc3)CS[C@H]12)c1csc(N)n1)C(=O)O`, which survival is on record?
Its survival is 5.92 (inactive).

With `C=C1CC[C@@H](O)C/C1=C/C=C1\CCC[C@]2(C)[C@@H]([C@H](C)/C=C/[C@@H](C)C(C)C)CC[C@@H]12` as the compound, how does the survival read?
The survival was 8.25 (inactive).

Which survival does the source give for `CC1Cc2ccccc2N1NC(=O)c1ccc(Cl)c(S(N)=O)c1` (stereo not given) here?
The survival was 17.1 (inactive).

For `CC[C@H]1OC(=O)[C@H](C)[C@@H](O[C@H]2C[C@@](C)(OC)[C@@H](O)[C@H](C)O2)[C@H](C)[C@@H](O[C@H]2O[C@H](C)C[C@H](N(C)C)[C@H]2O)[C@](C)(O)C[C@@H](C)C(=O)[C@H](C)[C@@H](O)[C@]1(C)O`, which survival is on record?
The survival was 35.4 (inactive).

Which survival does the source give for `CC(C)CC(=O)NC(C(=O)N[C@H](C(=O)NC(CC(C)C)[C@@H](O)CC(=O)N[C@@H](C)C(=O)NC(CC(C)C)[C@@H](O)CC(=O)O)C(C)C)C(C)C` (stereo not given in full) here?
Its survival is 5.42 (inactive).

With `C[C@H]1[C@H](C)CC[C@]2(C(=O)O)CC[C@]3(C)C(=CCC4[C@@]5(C)CC[C@H](O)C(C)(C)[C@@H]5CC[C@]43C)[C@H]12` (stereo not given in full) as the compound, how does the survival read?
Its survival is 11.2 (inactive).

With `C1CCN2C[C@H]3C[C@@H](CN4CCCC[C@@H]34)[C@H]2C1` as the compound, how does the survival read?
Its survival is 10 (inactive).

With `CC[C@H]1CN2CCc3cc(OC)c(OC)cc3[C@@H]2C[C@@H]1CC1NCCc2cc(OC)c(OC)cc21` (stereo not given in full) as the compound, how does the survival read?
Its survival is 0.25 (inactive).

Which survival does the source give for `CN1CCC23c4ccccc4NC1C21CCN(C)C3Nc2ccccc21` here?
The survival was 4.92 (inactive).

With `O=C(N[C@H](CO)[C@@H](O)c1ccc([N+](=O)[O-])cc1)C(Cl)Cl` as the compound, how does the survival read?
The survival was 26.4 (inactive).

Which survival does the source give for `COC1CC(O[C@@H]2[C@H](C)[C@H](OC3OC(C)CC(N(C)C)C3OC(C)=O)[C@H](C)CC3(CO3)C(=O)[C@@H](C)C(OC(C)=O)[C@H](C)[C@H](C)OC(=O)[C@@H]2C)OC(C)C1OC(C)=O` (stereo not given in full) here?
Its survival is 27.8 (inactive).

Which survival does the source give for `CS(=O)(=O)c1ccc(-c2nc(-c3ccc(F)cc3)c(-c3ccncc3)[nH]2)cc1` here?
Its survival is 113 (inactive).

For `CCOC(=O)Oc1c(OC)cc(C(=O)OC2CC3CN4CCc5c([nH]c6cc(OC)ccc56)C4CC3C(C(=O)OC)C2OC)cc1OC` (stereo not given), which survival is on record?
Its survival is 6.25 (inactive).

With `NCC1OC(COC[C@@H]2C(O)[C@H](OC3C(O)C(N)CC(N)C3OC3OC(CN)C(O)C(O)C3N)O[C@@H]2CO)C(N)C(O)C1O` (stereo not given in full) as the compound, how does the survival read?
The survival was 12.3 (inactive).

With `CC(C)(CS)C(=O)N1CCC[C@@H]1C(=O)O` as the compound, how does the survival read?
The survival was 8.75 (inactive).

For `CC[C@@H]1OC(=O)[C@H](C)[C@H](O[C@H]2C[C@@](C)(OC)[C@@H](O)[C@H](C)O2)[C@@H](C)[C@@H](O[C@@H]2O[C@H](C)C[C@H](N(C)C)[C@H]2O)C(C)(O)C[C@@H](C)[C@@H]2NC(COCCOC)OC([C@H]2C)[C@]1(C)O` (stereo not given in full), which survival is on record?
Its survival is 4.33 (inactive).

For `Cc1cc2ncc(-c3ccccc3)nc2cc1C`, which survival is on record?
Its survival is 100 (inactive).
